Measurements taken from paper PMC4336329 (PLoS ONE, 2015).
Screen size: about 310,000 compounds; about 14,000 (4.5%) showed an effect of 50% or more. Effects have a minus sign here. The list comes from a sample in which strong results are over-represented; it also holds similar structures and randomly drawn compounds.

What follows are compounds tested against human ether-à-go-go-related gene (hERG) potassium channel (human, UniProt Q12809) (assay: primary screen, population patch clamp on CHO cells stably expressing hERG; higher = less effect of the substance).
Sequence of human ether-à-go-go-related gene (hERG) potassium channel (Q12809 whole entry, looked up): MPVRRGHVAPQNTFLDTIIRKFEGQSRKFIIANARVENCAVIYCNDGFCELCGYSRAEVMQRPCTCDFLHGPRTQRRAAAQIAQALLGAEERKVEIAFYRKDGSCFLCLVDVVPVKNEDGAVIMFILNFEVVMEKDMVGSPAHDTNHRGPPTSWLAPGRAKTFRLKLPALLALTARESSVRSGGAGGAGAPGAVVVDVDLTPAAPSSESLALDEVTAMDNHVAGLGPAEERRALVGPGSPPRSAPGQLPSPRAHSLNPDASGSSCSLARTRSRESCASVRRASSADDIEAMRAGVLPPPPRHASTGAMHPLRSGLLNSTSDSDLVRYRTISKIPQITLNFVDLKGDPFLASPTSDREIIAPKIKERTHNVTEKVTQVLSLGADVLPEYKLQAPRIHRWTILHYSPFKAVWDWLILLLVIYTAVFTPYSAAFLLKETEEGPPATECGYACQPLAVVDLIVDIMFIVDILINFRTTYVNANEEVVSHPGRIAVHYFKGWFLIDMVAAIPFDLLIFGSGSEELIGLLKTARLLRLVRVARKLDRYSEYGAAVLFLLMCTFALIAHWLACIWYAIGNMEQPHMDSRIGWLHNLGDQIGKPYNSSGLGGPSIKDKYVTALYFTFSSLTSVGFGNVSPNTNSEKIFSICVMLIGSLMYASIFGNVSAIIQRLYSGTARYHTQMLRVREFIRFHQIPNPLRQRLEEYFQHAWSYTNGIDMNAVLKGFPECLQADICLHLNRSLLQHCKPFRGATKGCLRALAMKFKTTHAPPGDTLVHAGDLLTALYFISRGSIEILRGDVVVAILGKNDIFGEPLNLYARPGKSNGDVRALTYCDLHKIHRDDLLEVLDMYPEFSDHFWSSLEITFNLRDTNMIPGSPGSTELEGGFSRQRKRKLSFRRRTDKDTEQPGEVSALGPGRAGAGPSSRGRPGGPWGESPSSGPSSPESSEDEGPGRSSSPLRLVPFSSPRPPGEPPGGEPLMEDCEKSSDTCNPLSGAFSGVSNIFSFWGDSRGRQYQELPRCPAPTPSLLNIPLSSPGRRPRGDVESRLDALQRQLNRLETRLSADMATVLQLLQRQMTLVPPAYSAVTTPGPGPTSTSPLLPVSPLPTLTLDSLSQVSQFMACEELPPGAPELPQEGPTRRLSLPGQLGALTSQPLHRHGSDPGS
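Further: peak tail current of the secondary pulse compared with the same well before compound.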

Row | Compound | hERG current change (%, negative = inhibition) at 10uM [%]
1 | COc1ccc(CCNC(C)CCc2ccc(OC)cc2)cc1 (stereo not drawn) | -13
2 | O=C(N/C(=C/c1ccco1)C(=O)N1CCCC1)c1cccs1 | -0.326
3 | O=C(Oc1ccnc2cc(Cl)ccc12)N1CCCCCC1 | -23
4 | COc1ccccc1C(=O)C1CCCN(C(=O)c2cccc(Cn3cccn3)c2)C1 (stereo not drawn) | -13
5 | NNC(=O)CC12CC3CC(C1)CC(n1ncnn1)(C3)C2 | -15.1
6 | C/C(=N\NC(=O)c1nonc1N)c1cccs1 | 4.26
7 | CCOC(=O)c1cc(-c2ccccc2)nn1CC1CC(c2ccc(Cl)cc2)=NO1 (stereo not drawn) | -16.2
8 | Cc1ccc(N2CC(C(=O)N3CCc4ccccc4C3)CC2=O)cc1 (stereo not drawn) | -44.5
9 | CSc1ncccc1C(=O)OCC(=O)Nc1cc(C(F)(F)F)ccc1N1CCOCC1 | -20.2
10 | CN(C)c1ccc(/C=N/N(Cc2ccccc2)c2ccccc2)cc1 | 3.54
11 | O=C(Nc1cccc(-c2nc3ncccc3o2)c1)c1ccccc1 | -9.36
12 | O=[N+]([O-])c1ccc2c(OCc3nnc(-c4ccccc4Br)o3)ncnc2c1 | -74.1
13 | COc1ccc(N(CC(O)Cn2nnc3ccccc32)S(=O)(=O)c2ccc(C)cc2)cc1 (stereo not drawn) | -64.6
14 | O=C(C[n+]1cc(-c2ccc(Cl)cc2)n2c1CCC2)Nc1nc(-c2ccc(F)cc2)cs1.[Cl-] | -48.4
15 | O=C(C1CC1)N1CCC(c2nc(-c3ccc(S(=O)(=O)N4CCCC4)cc3)no2)CC1 | -13
16 | CCOc1ccc(CN2CCN(C(=O)Cc3ccccc3)CC2)cc1.O=C(O)C(=O)O | -44.1
17 | Cc1ccc(N(C(=O)CNC(=O)c2ccco2)C(C(=O)NC2CCCCC2)c2cccnc2)c(C)c1 (stereo not drawn) | -71.9
18 | CCOC(=O)c1cnc2ccc(OC)cc2c1Nc1ccc2c(c1)OCCO2 | 1.43
19 | CCCCCCCCN1[C@@H](CC(=O)OC)c2cc(C(F)(F)F)ccc2S1(=O)=O | 1.99
20 | Cc1cc(C)cc(NC(=O)NC2CCCCCCC2)c1 | -5.07
21 | O=C(COc1ccccc1)NC1CCCc2ccccc21 (stereo not drawn) | -19.3

Row | Compound | hERG current change (%, negative = inhibition) at 10uM [%]
22 | O=C(CCc1cn2ccccc2n1)NC1CCCc2c1cnn2-c1ccccc1F (stereo not drawn) | 0.178
23 | CC(C)CNC(=O)CC(=O)NN=C1CCCC1 | 19.5
24 | CN1CCN(c2ccccc2NC(=O)COc2ccccc2)CC1 | -48.4
25 | C=CCn1c(SCC(=O)NCc2ccc3c(c2)OCO3)nnc1-c1cccnc1 | -0.64
26 | COc1ccc(CNC(=O)COC(=O)c2ccc3ncsc3c2)cc1OC | 14.5
27 | Cc1cc(Cl)c(S(=O)(=O)N2CCCCCC2)cc1OCC(=O)NC1CCCCC1 | -18.6
28 | CC1CCCC(C)N1CCCNC(=O)c1cc2c(s1)-c1ccccc1OC2 (stereo not drawn) | -69.9
29 | Cc1ccc(Nc2nc(N)nc(CSC(=S)N3CCN(c4ccccc4)CC3)n2)cc1 | 8.32
30 | Cc1ccc(OCC(=O)N(Cc2ccc(C)o2)C2CCS(=O)(=O)C2)cc1 (stereo not drawn) | -52.3
31 | O=C(C1CCCCC1)N1CCN(S(=O)(=O)c2cccc([N+](=O)[O-])c2)CC1 | -13.1
32 | O=C(NCc1ccccc1)C1CCCN(S(=O)(=O)c2ccc(-n3cnnn3)cc2)C1 (stereo not drawn) | 2.94
33 | O=C1CC(N2CCN(Cc3ccc(Cl)cc3)CC2)C(=O)N1CCc1ccccc1 (stereo not drawn) | -37.4
34 | CC(Cc1ccccc1)NC(=O)/C=C/c1ccc(Cl)cc1 (stereo not drawn) | -11.7
35 | COc1cc(CNCc2ccccn2)ccc1OCc1ccc(Cl)cc1.Cl | -56.8
36 | Cc1cccc(NC(=O)CSCC(=O)N2CCN(c3cccc(C(F)(F)F)c3)CC2)c1 | -21.8
37 | O=C(Nc1ccc([N+](=O)[O-])cn1)c1cc(-c2cccc(Br)c2)nc2ccccc12 | 17.6
38 | O=[N+]([O-])c1ccccc1S(=O)(=O)Oc1ccc(C(=S)N2CCOCC2)cc1 | -75
39 | CCCN1CCN(C(=O)c2ccc(-c3ccc([N+](=O)[O-])cc3)o2)CC1 | -78.1
40 | c1coc(CNc2nc(-c3ccncc3)cs2)c1 | -3.17
41 | Cc1cccc(-c2nc(CNC(=O)c3ccco3)cs2)c1 | -57.9
42 | Cc1cc(C)cc(NC(=O)Cn2nnc(C(=O)NCc3ccco3)c2N)c1 | 6.01
